Reference: PubChem BioAssay (NCATS)
Results filed as inconclusive are left out. Activity calls are given as the source filed them. Calls follow the shape of the dose curve; as a rule, active = well fitted cell-killing curve with a large enough effect; inconclusive = small, poorly fitted or top-dose-only effect, or effect the other way; inactive = flat fitted curve, though single readings scatter.

Experiments:
Test in all cases: Primary qHTS to identify gynecologic anti-cancer compounds using libraries of approved drugs and bioactive compounds (AID 1345084); also: nearly all actives have a fitted effect of over 55% in size
[1] = tested on: C33A; settings: Gynecologic cancer cell panel viability, ATPlite luminescence, 48 h; series mostly up to 57.5 µM
Summary of the method: (§1)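 Five-point cytotoxicity, 48 h drug exposure at 37 C, 5% CO2, on cells seeded 16 h beforehand. ATP content read by ATPlite luminescence.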

[2] = tested on: CAOV3; settings: Gynecologic cancer cell panel viability, ATPlite luminescence, 48 h; series mostly up to 57.5 µM
Summary of the method: as §1

[3] = tested on: CASKI; settings: Gynecologic cancer cell panel viability, ATPlite luminescence, 48 h; series mostly up to 57.5 µM
Summary of the method: as §1

[4] = tested on: Es-2; settings: Gynecologic cancer cell panel viability, ATPlite luminescence, 48 h; series mostly up to 57.5 µM
Summary of the method: as §1

[5] = tested on: HeLa; settings: Gynecologic cancer cell panel viability, ATPlite luminescence, 48 h; series mostly up to 57.5 µM
Summary of the method: as §1

[6] = tested on: Hek293T; settings: Gynecologic cancer cell panel viability, ATPlite luminescence, 48 h, control line for the selectivity index; series mostly up to 57.5 µM
Summary of the method: as §1

[7] = tested on: JEG-3; settings: Gynecologic cancer cell panel viability, ATPlite luminescence, 48 h; series mostly up to 57.5 µM
Summary of the method: as §1

[8] = tested on: OV90; settings: Gynecologic cancer cell panel viability, ATPlite luminescence, 48 h; series mostly up to 57.5 µM
Summary of the method: as §1

[9] = tested on: SKOV3; settings: Gynecologic cancer cell panel viability, ATPlite luminescence, 48 h; series mostly up to 57.5 µM
Summary of the method: as §1

[10] = tested on: Tov-21-G; settings: Gynecologic cancer cell panel viability, ATPlite luminescence, 48 h; series mostly up to 57.5 µM
Summary of the method: as §1

[11] = tested on: Tov112D; settings: Gynecologic cancer cell panel viability, ATPlite luminescence, 48 h; series mostly up to 57.5 µM
Summary of the method: as §1

[12] = tested on: PA-1; settings: Gynecologic cancer cell panel viability, ATPlite luminescence, 48 h; series mostly up to 57.5 µM
Summary of the method: as §1
% is scaled to controls: 0 for no effect and ±100 for the full control effect.

CC(C)=CCC[C@](C)(O[C@@H]1O[C@H](CO[C@@H]2O[C@@H](CO)[C@H](O)[C@H]2O)[C@@H](O)[C@H](O)[C@H]1O)[C@H]1CC[C@]2(C)[C@@H]1[C@H](O)C[C@@H]1[C@@]3(C)CC[C@H](O[C@@H]4O[C@H](CO)[C@@H](O)[C@H](O)[C@H]4O[C@@H]4O[C@H](CO)[C@@H](O)[C@H](O)[C@H]4O)C(C)(C)[C@@H]3CC[C@]12C
inactive: Potency [1] | Potency [2] | outcome [3] | Potency [4] | Potency [5] | Potency [6] | Potency [7] | Potency [8] | Potency [9] | Potency [10] | Potency [11]

COc1c(C)c(OCC=C(C)C)cc2c1CNC2=O
inactive: Potency [1] | Potency [2] | outcome [3] | Potency [4] | Potency [5] | Potency [6] | Potency [7] | Potency [8] | Potency [9] | Potency [10] | Potency [11]

Cc1ncc(NC(=O)c2ccc(CN3CCN(C)CC3)c(C(F)(F)F)c2)cc1Nc1nccc(-c2cccnc2)n1
inactive: Potency [1] | Potency [2] | outcome [3] | Potency [4] | Potency [5] | Potency [6] | Potency [7] | Potency [12] | Potency [9] | Potency [10] | Potency [11]

CNc1nc(C)nc(N[C@H]2CCC[C@@H](C(=O)NCc3ccc(C#N)cc3C(F)(F)F)C2)n1
inactive: Potency [1] | Potency [2] | outcome [3] | Potency [4] | Potency [5] | Potency [6] | Potency [7] | Potency [8] | Potency [9] | Potency [10] | Potency [11]

CC1=C2CC(C)(C)CC2C(O)C2=C(C1)C(=O)OC2O (stereo unspecified)
inactive: Potency [1] | Potency [2] | outcome [3] | Potency [4] | Potency [5] | Potency [6] | Potency [7] | Potency [8] | Potency [9] | Potency [10] | Potency [11]

CCC12CCCN3CCc4c(n(c5ccccc45)C(O)C1)C32 (stereo unspecified)
inactive: Potency [1] | Potency [2] | outcome [3] | Potency [4] | Potency [5] | Potency [6] | Potency [7] | Potency [8] | Potency [12] | Potency [10] | Potency [11]

CC(O)CCc1ccc(O[C@@H]2O[C@H](CO)[C@@H](O)[C@H](O)[C@H]2O)cc1 (stereo partly specified)
inactive: Potency [1] | Potency [2] | outcome [3] | Potency [4] | Potency [5] | Potency [6] | Potency [7] | Potency [12] | Potency [9] | Potency [10] | Potency [11]

COc1cc(/C=C/CO[C@@H]2O[C@H](CO)[C@@H](O)[C@H](O)[C@H]2O)cc(OC)c1O[C@@H]1O[C@H](CO)[C@@H](O)[C@H](O)[C@H]1O
inactive: Potency [1] | Potency [2] | outcome [3] | Potency [4] | Potency [5] | Potency [6] | Potency [7] | Potency [8] | Potency [9] | Potency [10] | Potency [11]

C=C1[C@@H]2CC[C@@]3(C)[C@H](c4ccoc4)OC(=O)C[C@]13O[C@H]1CC(=O)C(C)(C)[C@H](C(O)C(=O)OC)[C@]12C (stereo partly specified)
inactive: Potency [1] | Potency [2] | outcome [3] | Potency [4] | Potency [5] | Potency [6] | Potency [7] | Potency [8] | Potency [9] | Potency [10] | Potency [11]

CC1(CO)CC(O)C2(C)CCC3(C)C(=CCC4C5(C=O)CCC(OC6OC(C(=O)O)C(O)C(O)C6OC6OC(C(=O)O)C(O)C(O)C6O)C(C)(C)C5CCC43C)C2C1 (stereo unspecified)
inactive: activity change, negative = cytotoxicity [1] 4.08% [at 11.6 µM] | activity change, negative = cytotoxicity [2] 8.53% [at 11.6 µM] | activity change, negative = cytotoxicity [3] 5.93% [at 11.6 µM] | activity change, negative = cytotoxicity [4] 3.36% [at 11.6 µM] | activity change, negative = cytotoxicity [5] 7.21% [at 11.6 µM] | activity change, negative = cytotoxicity [6] -0.0914% [at 11.6 µM] | activity change, negative = cytotoxicity [7] 2.3% [at 11.6 µM] | activity change, negative = cytotoxicity [8] 0.842% [at 11.6 µM] | activity change, negative = cytotoxicity [10] 10.3% [at 11.6 µM] | activity change, negative = cytotoxicity [11] 20.1% [at 11.6 µM]

CC(=O)OC1CC2(C)C(CCC(C)C23Cc2c(O)cc4c(c2O3)CNC4=O)C(C)(C)C1O (stereo unspecified)
inactive: Potency [1] | Potency [2] | outcome [3] | Potency [4] | Potency [5] | Potency [6] | Potency [7] | Potency [8] | Potency [9] | Potency [10] | Potency [11]

Cn1nccc1-c1ccccc1Oc1ccc(S(=O)(=O)Nc2nccs2)cc1C#N
inactive: Potency [1] | Potency [2] | outcome [3] | Potency [4] | Potency [5] | Potency [6] | Potency [7] | Potency [12] | Potency [10] | Potency [11]

COC(=O)C1=COC(OC2OC(CO)C(O)C(O)C2O)C2C(C)CC(=O)C12O (stereo unspecified)
inactive: Potency [1] | Potency [2] | outcome [3] | Potency [4] | Potency [5] | Potency [6] | Potency [7] | Potency [8] | Potency [9] | Potency [10] | Potency [11]
